Test results reported in PMC5540273 (PLoS ONE, 2017).

Columns and labels:
Settings in all cases: concentration: 1 μM, replicates: in singlicate; n = 1
[1] = tested on: T1, GRK2
T1 construct: gene ADRBK1

[2] = tested on: T2, GRK3
T2 construct: gene ADRBK2

[3] = tested on: GRK4
[4] = tested on: GRK7
[5] = tested on: GSK3A
[6] = tested on: GSK3B
[7] = tested on: T3, HASPIN
T3 construct: gene GSG2

[8] = tested on: HCK
[9] = tested on: HIPK1
[10] = tested on: HIPK2
[11] = tested on: HIPK3
[12] = tested on: HIPK4
[13] = tested on: HPK1
[14] = tested on: HUNK
[15] = tested on: ICK
[16] = tested on: IGF1R
[17] = tested on: T4, IKK-alpha
T4 construct: gene CHUK

[18] = tested on: T5, IKK-beta
T5 construct: gene IKBKB

[19] = tested on: T6, IKK-epsilon
T6 construct: gene IKBKE

[20] = tested on: INSRR
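Further: KINOMEscan kinase panel screen.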

## COC(=O)c1c(-c2ccccc2)c2cc(Br)ccc2c(=O)n1Cc1ccc(NC(=O)CCC(=O)O)cc1
[1]
  %Inh: 19%
[2]
  %Inh: 8%
[3]
  %Inh: 0%
[4]
  %Inh: 31%
[5]
  %Inh: 0%
[6]
  %Inh: 15%
[7]
  %Inh: 6%
[8]
  %Inh: 14%
[9]
  %Inh: 26%
[10]
  %Inh: 28%
[11]
  %Inh: 0%
[12]
  %Inh: 0%
[13]
  %Inh: 0%
[14]
  %Inh: 0%
[15]
  %Inh: 14%
[16]
  %Inh: 0%
[17]
  %Inh: 0%
[18]
  %Inh: 0%
[19]
  %Inh: 0%
[20]
  %Inh: 13%

## COc1ccc(-n2cnc3c(N)ncnc32)cc1 [SKF-97236]
[1]
  %Inh: 12%
[2]
  %Inh: 0%
[3]
  %Inh: 22%
[4]
  %Inh: 3%
[5]
  %Inh: 6%
[6]
  %Inh: 15%
[7]
  %Inh: 0%
[8]
  %Inh: 0%
[9]
  %Inh: 24%
[10]
  %Inh: 5%
[11]
  %Inh: 12%
[12]
  %Inh: 29%
[13]
  %Inh: 5%
[14]
  %Inh: 0%
[15]
  %Inh: 0%
[16]
  %Inh: 19%
[17]
  %Inh: 0%
[18]
  %Inh: 19%
[19]
  %Inh: 3%
[20]
  %Inh: 2%

## Cc1ccc(Oc2ccc(Nc3ncnc4cc[nH]c34)cc2C)cn1
[1]
  %Inh: 0%
[2]
  %Inh: 28%
[3]
  %Inh: 0%
[4]
  %Inh: 44%
[5]
  %Inh: 0%
[6]
  %Inh: 0%
[7]
  %Inh: 8%
[8]
  %Inh: 16%
[9]
  %Inh: 20%
[10]
  %Inh: 11%
[11]
  %Inh: 24%
[12]
  %Inh: 0%
[13]
  %Inh: 0%
[14]
  %Inh: 4%
[15]
  %Inh: 33%
[16]
  %Inh: 0%
[17]
  %Inh: 0%
[18]
  %Inh: 8%
[19]
  %Inh: 50%
[20]
  %Inh: 0%

## Nc1ncnc2c1ncn2-c1cccc(F)c1 [SKF-97560]
[1]
  %Inh: 61%
[2]
  %Inh: 40%
[3]
  %Inh: 0%
[4]
  %Inh: 4%
[5]
  %Inh: 18%
[6]
  %Inh: 13%
[7]
  %Inh: 45%
[8]
  %Inh: 0%
[9]
  %Inh: 12%
[10]
  %Inh: 16%
[11]
  %Inh: 14%
[12]
  %Inh: 6%
[13]
  %Inh: 23%
[14]
  %Inh: 10%
[15]
  %Inh: 6%
[16]
  %Inh: 1%
[17]
  %Inh: 13%
[18]
  %Inh: 19%
[19]
  %Inh: 23%
[20]
  %Inh: 0%

## Cl.c1ccc(Cn2cnc3cc(Nc4ncnc5ccccc45)ccc32)cc1 [GW272142]
[1]
  %Inh: 0%
[2]
  %Inh: 50%
[3]
  %Inh: 0%
[4]
  %Inh: 0%
[5]
  %Inh: 0%
[6]
  %Inh: 1%
[7]
  %Inh: 0%
[8]
  %Inh: 0%
[9]
  %Inh: 0%
[10]
  %Inh: 0%
[11]
  %Inh: 8%
[12]
  %Inh: 0%
[13]
  %Inh: 36%
[14]
  %Inh: 5%
[15]
  %Inh: 0%
[16]
  %Inh: 34%
[17]
  %Inh: 0%
[18]
  %Inh: 12%
[19]
  %Inh: 17%
[20]
  %Inh: 36%

## CN1C(=O)C(Nc2cc(Cl)c(O)c(Cl)c2)=C(c2ccc(Cl)cc2)C1=O [SB-404321]
[1]
  %Inh: 22%
[2]
  %Inh: 28%
[3]
  %Inh: 96.7%
[4]
  %Inh: 0%
[5]
  %Inh: 0%
[6]
  %Inh: 0%
[7]
  %Inh: 0%
[8]
  %Inh: 0%
[9]
  %Inh: 0%
[10]
  %Inh: 38%
[11]
  %Inh: 0%
[12]
  %Inh: 0%
[13]
  %Inh: 12%
[14]
  %Inh: 0%
[15]
  %Inh: 6%
[16]
  %Inh: 0%
[17]
  %Inh: 0%
[18]
  %Inh: 0%
[19]
  %Inh: 0%
[20]
  %Inh: 0%

## COc1ccc(-c2cc3c(C)nc(N)nc3n([C@H]3CC[C@H](O)CC3)c2=O)cn1
[1]
  %Inh: 0%
[2]
  %Inh: 14%
[3]
  %Inh: 0%
[4]
  %Inh: 1%
[5]
  %Inh: 0%
[6]
  %Inh: 0%
[7]
  %Inh: 0%
[8]
  %Inh: 0%
[9]
  %Inh: 0%
[10]
  %Inh: 0%
[11]
  %Inh: 0%
[12]
  %Inh: 0%
[13]
  %Inh: 0%
[14]
  %Inh: 0%
[15]
  %Inh: 0%
[16]
  %Inh: 0%
[17]
  %Inh: 0%
[18]
  %Inh: 0%
[19]
  %Inh: 0%
[20]
  %Inh: 0%

## CCC(=O)c1c(-c2ccccc2)c2cc(Cl)ccc2c(=O)n1Cc1cc(C(=O)NC2CC2)n(C)n1
[1]
  %Inh: 0%
[2]
  %Inh: 23%
[3]
  %Inh: 0%
[4]
  %Inh: 12%
[5]
  %Inh: 0%
[6]
  %Inh: 13%
[7]
  %Inh: 25%
[8]
  %Inh: 22%
[9]
  %Inh: 0%
[10]
  %Inh: 8%
[11]
  %Inh: 2%
[12]
  %Inh: 1%
[13]
  %Inh: 0%
[14]
  %Inh: 0%
[15]
  %Inh: 4%
[16]
  %Inh: 0%
[17]
  %Inh: 5%
[18]
  %Inh: 10%
[19]
  %Inh: 0%
[20]
  %Inh: 0%

## Nc1nc(N)c2nc(-c3ccccc3)[nH]c2n1 [SKF-12778]
[1]
  %Inh: 13%
[2]
  %Inh: 9%
[3]
  %Inh: 18%
[4]
  %Inh: 4%
[5]
  %Inh: 0%
[6]
  %Inh: 0%
[7]
  %Inh: 0%
[8]
  %Inh: 3%
[9]
  %Inh: 5%
[10]
  %Inh: 11%
[11]
  %Inh: 10%
[12]
  %Inh: 13%
[13]
  %Inh: 57%
[14]
  %Inh: 11%
[15]
  %Inh: 15%
[16]
  %Inh: 15%
[17]
  %Inh: 4%
[18]
  %Inh: 17%
[19]
  %Inh: 12%
[20]
  %Inh: 12%

## Cl.NS(=O)(=O)c1cccc(Nc2cc(-c3ccc(F)cc3)n[nH]2)c1 [GW824645]
[1]
  %Inh: 0%
[2]
  %Inh: 21%
[3]
  %Inh: 0%
[4]
  %Inh: 0%
[5]
  %Inh: 0%
[6]
  %Inh: 6%
[7]
  %Inh: 51%
[8]
  %Inh: 13%
[9]
  %Inh: 36%
[10]
  %Inh: 10%
[11]
  %Inh: 18%
[12]
  %Inh: 18%
[13]
  %Inh: 0%
[14]
  %Inh: 58%
[15]
  %Inh: 12%
[16]
  %Inh: 0%
[17]
  %Inh: 1%
[18]
  %Inh: 9%
[19]
  %Inh: 8%
[20]
  %Inh: 0%

## FC(F)(F)c1ccc(-c2ncn(CCCN3CCOCC3)c2-c2ccncc2)cc1 [SB-217780]
[1]
  %Inh: 5%
[2]
  %Inh: 0%
[3]
  %Inh: 26%
[4]
  %Inh: 0%
[5]
  %Inh: 0%
[6]
  %Inh: 25%
[7]
  %Inh: 11%
[8]
  %Inh: 8%
[9]
  %Inh: 18%
[10]
  %Inh: 52%
[11]
  %Inh: 7%
[12]
  %Inh: 0%
[13]
  %Inh: 1%
[14]
  %Inh: 0%
[15]
  %Inh: 64%
[16]
  %Inh: 0%
[17]
  %Inh: 1%
[18]
  %Inh: 0%
[19]
  %Inh: 8%
[20]
  %Inh: 0%

## Cc1nc(N(C)[C@H]2CN(C(=O)CC#N)CC[C@H]2C)c2cc[nH]c2n1
[1]
  %Inh: 0%
[2]
  %Inh: 0%
[3]
  %Inh: 0%
[4]
  %Inh: 0%
[5]
  %Inh: 9%
[6]
  %Inh: 0%
[7]
  %Inh: 0%
[8]
  %Inh: 0%
[9]
  %Inh: 6%
[10]
  %Inh: 0%
[11]
  %Inh: 9%
[12]
  %Inh: 0%
[13]
  %Inh: 0%
[14]
  %Inh: 0%
[15]
  %Inh: 0%
[16]
  %Inh: 0%
[17]
  %Inh: 0%
[18]
  %Inh: 5%
[19]
  %Inh: 0%
[20]
  %Inh: 0%

## CN(C)c1cc(-c2ccc3c(N)n[nH]c3c2)nc(N)n1 [GSK2219329]
[1]
  %Inh: 0%
[2]
  %Inh: 0%
[3]
  %Inh: 0%
[4]
  %Inh: 0%
[5]
  %Inh: 0%
[6]
  %Inh: 5%
[7]
  %Inh: 0%
[8]
  %Inh: 0%
[9]
  %Inh: 0%
[10]
  %Inh: 0%
[11]
  %Inh: 17%
[12]
  %Inh: 0%
[13]
  %Inh: 26%
[14]
  %Inh: 2%
[15]
  %Inh: 4%
[16]
  %Inh: 14%
[17]
  %Inh: 0%
[18]
  %Inh: 0%
[19]
  %Inh: 40%
[20]
  %Inh: 0%

## COc1cc2ncn(-c3cc(OCCCc4ccccc4)c(C(N)=O)s3)c2cc1OC [GSK205189]
[1]
  %Inh: 0%
[2]
  %Inh: 0%
[3]
  %Inh: 13%
[4]
  %Inh: 0%
[5]
  %Inh: 10%
[6]
  %Inh: 0%
[7]
  %Inh: 0%
[8]
  %Inh: 4%
[9]
  %Inh: 9%
[10]
  %Inh: 0%
[11]
  %Inh: 0%
[12]
  %Inh: 60%
[13]
  %Inh: 28%
[14]
  %Inh: 0%
[15]
  %Inh: 0%
[16]
  %Inh: 13%
[17]
  %Inh: 0%
[18]
  %Inh: 0%
[19]
  %Inh: 14%
[20]
  %Inh: 3%

## Nc1nccc2scc(-c3ccc4c(c3)CCN4C(=O)Cc3ccccc3)c12 [GSK2576924]
[1]
  %Inh: 4%
[2]
  %Inh: 100%
[3]
  %Inh: 0%
[4]
  %Inh: 0%
[5]
  %Inh: 11%
[6]
  %Inh: 2%
[7]
  %Inh: 0%
[8]
  %Inh: 0%
[9]
  %Inh: 0%
[10]
  %Inh: 0%
[11]
  %Inh: 11%
[12]
  %Inh: 0%
[13]
  %Inh: 18%
[14]
  %Inh: 0%
[15]
  %Inh: 0%
[16]
  %Inh: 1%
[17]
  %Inh: 0%
[18]
  %Inh: 0%
[19]
  %Inh: 12%
[20]
  %Inh: 0%
